Compound activity deposited in PubChem BioAssay by National Center for Advancing Translational Sciences (NCATS).
3T3 cytotox: Cytotoxic Profiling in NIH 3T3 Cell Line of Diverse Libraries Using Quantitative High-Throughput Screening. NIH 3T3 viability, CellTiter-Glo ATP luminescence, 48-72 h. Potency, µM (doses to about 96.7 µM), inactives show top-dose activity change, negative = cytotoxicity, most hits filed as inhibitors. 94,000 tested, 4.3% active; further: nearly all actives have a fitted effect of over 55% in size
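Luminescent ATP readout (CellTiter-Glo, 10 min RT) after 48 or 72 hr compound exposure of NIH 3T3 cells seeded at 400 cells/well in 1536-well format; quantitative HTS.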
hNpr1 antagonist: Natriuretic polypeptide receptor (hNpr1) antagonism - Primary qHTS; HEK293 hNpr1 GloSensor cGMP, ANP-stimulated luminescence; Potency, µM (highest dose often 46.3 µM), inactives show at the highest dose activity change, negative = inhibition, usual class: inhibitors; Atrial natriuretic peptide receptor 1 (Homo sapiens), P16066; 76,000 tested, 1.6% active; calls by dose curve; further: nearly all actives have a fitted effect of over 60% in size
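HEK293 cells stably expressing human Npr1 and cGMP GloSensor pGS-40F, loaded 2 h with 2% GloSensor reagent, given compound 30 min at room temperature. Luminescence read before and 20 min after 0.1 nM hNppA.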
Luciferase inh: Firefly luciferase inhibition profiling of diverse chemical library using quantitative high-throughput screening; purified P. pyralis luciferase, luminescence, biochemical; Potency, µM (titrated, usually from 115 µM), most hits filed as inhibitors; 76,000 tested, 2.5% active; further: nearly all actives have a fitted effect of over 65% in size
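Luminescence read by CCD imaging after purified firefly luciferase (10nM final) was added to substrate buffer holding 10uM D-luciferin and 10uM ATP, pH 7.5, pre-dosed with compound.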
HEK293 tox: Cytotoxic Profiling in HEK 293 Cell Line of Diverse Libraries Using Quantitative High-Throughput Screening. HEK 293 viability, ATP luminescence (CellTiter-Glo), 48-72 h. Potency, µM (highest dose often 115 µM), inactives show at the top dose activity change, negative = cytotoxicity, most hits filed as inhibitors. 94,000 tested, 6.6% active. AID 1345083, 2018; further: nearly all actives have a fitted effect of over 60% in size
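Cells seeded first (HEK 293, 250 cells/well), then compound added by pintool. Incubation ran 48 or 72 hr at 37 degree Celsius. CellTiter-Glo was added and luminescence imaged after 10 min at room temperature.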
GPT2 inhibitor: Primary qHTS assay for inhibitors of Glutamate pyruvate transaminase 2 (GPT2). Alanine aminotransferase 2 (Homo sapiens), Q8TD30. Recombinant GPT2, coupled pyruvate oxidase/HRP Amplex Red fluorescence. Potency, µM (series often up to 57.7 µM), for the others: at the top dose activity change, negative = inhibition, hits mostly inhibitors. 100,000 tested, 0.25% active. AID 1671188, 2021; further: nearly all actives have a fitted effect of over 60% in size
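Fluorescence of coupled pyruvate oxidase/HRP/Amplex Red system (50uM Amplex, 30 min, dark) reports pyruvate formed by GPT2. Enzyme reaction: 10ng/uL GPT2, 2mM L-alanine, 250uM a-KG, 30 min room temperature, pH 7.5; 50uM AOA control.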
An asterisk follows results filed as active; i = inactive; ? = inconclusive; · = no result shown; [ ] = dose if it differs, or a comment. Rows were chosen to be rich in hits. Some 10% of all compounds tested hit in one or more screens of this group. Unless noted, the call rests on the fitted dose curve; in most records, active means well fitted curve in the direction sought with a large enough effect; inconclusive means small, poorly fitted or top-dose-only effect, or another doubt; inactive means no such curve, though single readings can be large; an effect the other way counts as inactive or inconclusive. On the % scale 0 is the no-effect control and ±100 the full control effect; potency means the concentration at half of the fitted maximal effect.

SMILES	3T3 cytotox	hNpr1 antagonist	Luciferase inh	HEK293 tox	GPT2 inhibitor
O=C1[C@H]2CC[C@H](CN(Cc3ccc(-n4ccnc4)cc3)C2)N1CC1CCC1	40µM*	?	i	?	i
CC1=NS(=O)(=O)N(C)C=C1C(=O)OCc1nc(-c2cnccn2)no1	1%	2%	i	2%	4%
O[C@@H]1C[C@@H](c2nc(-c3ccc4c(c3)OCO4)no2)N(CCCc2ccccc2)C1	?	-4%[70.6 µM]	35µM*	?	-5%[88.5 µM]
Cc1ccccc1C(=O)NC[C@@H]1CC[C@H]2C[C@@H]1C2(C)C	?	-5%[70.6 µM]	i	?	i
CC(C)c1cccc(NC(=O)CN2C(=O)C(c3ccccc3)=NC23CCCC3)c1	?	?	i	35µM*	2%
Cc1nnc2ccc(NCc3ccc(F)cc3)nn12	?	?	?	?	3%
COc1ccccc1-c1cc(C(=O)NCc2cccc(C(F)(F)F)c2)nn2cnnc12	?	·	·	40µM*	-7%
Cn1ncc2c(C(=O)NCCN3CCOCC3)cc(-c3ccccc3C(F)(F)F)nc21	1%	·	·	-7%	·
Cc1ccc(C(=O)N2CCc3onc(-c4cccc5ccccc45)c3C2)cc1	?	-4%	i	40µM*	-8%
Cc1oc(C(O)c2ccccc2F)nc1C(=O)Nc1ccc2[nH]ccc2c1 (centres undefined)	?	-8%[70.6 µM]	63µM*	100µM*	-1%[88.5 µM]
Cc1cc(C)cc(-c2ccc(CN3CCCC3C(=O)NCC3CC3)cc2)c1 (centres undefined)	40µM*	·	·	40µM*	i
C[C@H](C(=O)NCCN1CCOCC1)C1CC[C@@]2(C)Cc3sc(CS(=O)(=O)Cc4ccc(F)cc4)nc3[C@@H](C)[C@@H]2[C@H]1O (some centres undefined)	-24%	4%	i	-28%	-29%
CN1CCC2(C1)CN(Cc1ccccc1)c1ccc(C(=O)NC3CCC3)cc12 (centres undefined)	79µM*	-4%[70.6 µM]	i	?	i
COCCCNC(=O)c1cn2cc(-c3ccc(OC)cc3)sc2n1	40µM*	·	·	79µM*	-11%[88.5 µM]
C[S+](=O)([O-])CCn1ncc2cc(OCC3CCN(c4ncccn4)CC3)ccc21	-5%[138 µM]	?	45µM*	?	-7%[88.5 µM]
COCCc1noc(C2Cc3ccccc3N2C(=O)CCc2cccc(OC)c2)n1 (centres undefined)	?	·	·	?	4%
COc1ccc(CN2C[C@H](O)C[C@H]2c2nc(-c3cccc(C)c3)no2)c2ccccc12	79µM*	-27%[70.6 µM]	20µM*	100µM*	-22%[88.5 µM]
COc1cccc(CN2C(=O)OC3(CCN(C(=O)c4ccn(C)n4)CC3)C2(C)c2cccnc2)c1 (centres undefined)	35µM*	1%	i	-21%	4%
COc1ccc(F)cc1-c1ccc(CN2CCCCC2C(=O)N2CCN(c3ncccn3)CC2)cc1 (centres undefined)	?	·	·	45µM*	·
COc1ccc(-c2nc(C(C)C)nc3c2CCN(C(=O)Nc2ccc(Cl)cc2)CC3)cc1	35µM*	0%	i	?	i
O=C(Nc1ccc(F)cc1)c1nc2sccn2c1-c1cccc(C(F)(F)F)c1	?	·	·	50µM*	i
CC(C)c1noc(-c2cn(C3CCCN(C(=O)c4cccc(Cl)c4)C3)nn2)n1 (centres undefined)	-24%	-28%	i	?	i
CC(C)CN(CC(C)C)C[C@H]1O[C@H](Cc2cc(COc3ccccc3)on2)CC[C@@H]1O	100µM*	5%[70.6 µM]	i	100µM*	-13%[88.5 µM]
C=CCOCC(O)CN1CCC(=O)N(C2CCCC2)Cc2c1ccc(OC)c2OCC=C (centres undefined)	-25%	·	·	?	·
CNC(=O)c1cc(C2CC2)nc2onc(C3CCN([S+](=O)([O-])c4cccs4)C3)c12 (centres undefined)	-27%	·	·	?	·
SMILES	3T3 cytotox	hNpr1 antagonist	Luciferase inh	HEK293 tox	GPT2 inhibitor
CN1CC(=O)N(C2CCCC2)Cc2c(NC3CCCC3)ncnc21	?	·	·	-2%[172 µM]	?
CC(=O)Nc1ccc(C(=O)N2CCCN(c3cc(-c4ccc(Cl)cc4)[nH]n3)CC2)cc1	-24%	-29%	i	?	-22%
CN1C[C@@H](NS(=O)(=O)Cc2ccccc2)C[C@H]1c1nc(-c2ccc3c(c2)OCO3)no1	-31%	-11%	i	-26%	-3%
O=C(NCCCc1ccccc1)C1CCCN1C(=O)c1cccc(-c2cccnc2)c1 (centres undefined)	?	·	·	-17%	·
COc1ccccc1-c1ccc(C(=O)N2CCC(C(=O)NCc3ccc(C(F)(F)F)cc3)CC2)cc1	?	·	·	35µM*	i
COc1ccc(Nc2cnc3ccc(-c4ccc(OC)c(OC)c4)nn23)cn1	32µM*	1%[70.6 µM]	?	63µM*	?
Cc1ccccc1-c1nccn2c(C3CN(Cc4ccc(O)cc4)C3)ncc12	79µM*	4%[70.6 µM]	i	?	-10%[88.5 µM]
Cc1cnc(C(=O)NCCc2ncc(C)n2C2CCC2)cn1	-24%	3%	i	-9%	i
COc1ccc(-n2c(=O)c(C(=O)NCc3cccc(Cl)c3)nc3cccnc32)cc1	?	·	·	?	0%
CN1CCN(Cc2nc(C3(O)CCN(CC4CCCCC4)CC3)cs2)CC1	?	4%[70.6 µM]	i	?	?
COc1cccc(-c2nnnn2[C@H]2CO[C@H]3[C@@H]2OC[C@@H]3NC(=O)c2ccc(C)cc2)c1	?	?	?	?	0%[88.5 µM]
COc1ccc(-c2cccc(C(=O)N3CCN(C(=O)c4ccccc4F)CC3)c2)nn1	-7%	·	·	-24%	·
COc1cccc(CN2CCc3c(cc(C(=O)Nc4cc(OC)cc(OC)c4)n3C)C2)c1	?	7%	?	?	i
O=C(NCc1cccnc1)c1nc(-c2ccc(Cl)nc2)c2ccccn12	?	·	·	79µM*	-14%
c1ccc(CN2CCNc3cc(-c4cccnc4)ncc3C2)cc1	-23%[138 µM]	3%[70.6 µM]	i	?	i
COc1cccc(-c2noc3c2CN(C(=O)c2ccc(C)cc2OC)CC3)c1	?	?	i	?	3%[11.5 µM]
O=C(Nc1ccc(Cl)cc1)c1nc2c(o1)CCN(Cc1cnc[nH]1)CC2	?	?	71µM*	?	2%[88.5 µM]
COC(=O)[C@@H]1Cc2c([nH]c3ccccc23)[C@H]2C[C@@H](N3CCOCC3)C[C@@H](c3ccc(C(F)(F)F)cc3)N21	25µM*	4%	i	22µM*	?
